# Data as given in PMC4336329 (PLoS ONE, 2015).
# Hit rate of the full screen: of about 310,000 compounds, about 14,000 (4.5%) showed an effect of 50% or more. The effect is printed as a negative number. For the sample, strong results were picked, then their nearest neighbours and some compounds at random.
# Target: human ether-à-go-go-related gene (hERG) potassium channel (human, UniProt Q12809)
# Experiment: primary screen, population patch clamp on CHO cells stably expressing hERG; higher = less effect of the substance
# 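Further: peak tail current of the secondary pulse compared with the same well before compound.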
# human ether-à-go-go-related gene (hERG) potassium channel, sequence (Q12809 whole entry, looked up): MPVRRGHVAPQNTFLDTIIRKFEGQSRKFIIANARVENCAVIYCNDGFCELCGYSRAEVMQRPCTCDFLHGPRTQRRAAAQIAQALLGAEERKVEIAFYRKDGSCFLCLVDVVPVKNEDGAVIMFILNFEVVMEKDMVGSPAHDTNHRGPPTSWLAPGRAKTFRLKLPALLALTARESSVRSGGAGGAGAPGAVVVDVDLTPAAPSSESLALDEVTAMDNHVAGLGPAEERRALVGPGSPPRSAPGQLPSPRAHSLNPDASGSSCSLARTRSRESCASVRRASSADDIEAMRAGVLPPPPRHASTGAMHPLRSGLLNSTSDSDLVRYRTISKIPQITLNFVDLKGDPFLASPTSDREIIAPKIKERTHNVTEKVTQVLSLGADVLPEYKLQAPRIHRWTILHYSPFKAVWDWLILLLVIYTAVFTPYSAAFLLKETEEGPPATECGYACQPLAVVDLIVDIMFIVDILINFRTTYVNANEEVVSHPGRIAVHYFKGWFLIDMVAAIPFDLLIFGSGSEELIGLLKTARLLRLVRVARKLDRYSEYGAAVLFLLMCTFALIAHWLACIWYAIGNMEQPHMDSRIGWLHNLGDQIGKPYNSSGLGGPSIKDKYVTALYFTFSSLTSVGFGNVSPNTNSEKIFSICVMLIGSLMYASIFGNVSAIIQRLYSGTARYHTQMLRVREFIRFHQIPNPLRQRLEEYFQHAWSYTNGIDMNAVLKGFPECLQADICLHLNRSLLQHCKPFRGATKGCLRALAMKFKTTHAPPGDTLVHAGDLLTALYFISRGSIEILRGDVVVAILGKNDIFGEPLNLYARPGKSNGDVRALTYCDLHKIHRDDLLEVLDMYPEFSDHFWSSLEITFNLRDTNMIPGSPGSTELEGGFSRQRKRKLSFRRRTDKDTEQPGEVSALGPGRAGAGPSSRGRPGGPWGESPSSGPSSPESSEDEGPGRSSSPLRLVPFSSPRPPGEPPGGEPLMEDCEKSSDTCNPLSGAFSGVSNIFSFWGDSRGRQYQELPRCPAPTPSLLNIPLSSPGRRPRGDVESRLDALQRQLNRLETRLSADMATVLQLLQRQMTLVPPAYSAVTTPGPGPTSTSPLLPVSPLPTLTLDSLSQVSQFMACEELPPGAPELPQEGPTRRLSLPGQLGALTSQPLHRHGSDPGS
row,Structure (SMILES),"hERG current change (%, negative = inhibition) at 10uM [%]"
1,Cc1ccc(NC(=O)CSc2nc3ccccc3c(=O)n2CC2CCCO2)cc1 (stereo not drawn),0.693
2,O=C(Nc1ccccc1Cl)O/N=C(/c1ccccc1)c1ccccn1,6.47
3,COc1ccc(NC(=O)CSc2nc3ccccc3c(=O)n2CCCC(=O)NCC2CCCO2)c(OC)c1 (stereo not drawn),-33.8
4,O=C(C1CCC(CNS(=O)(=O)c2cccc3nsnc23)CC1)N1CC=C(c2ccccc2)CC1 (stereo not drawn),-10.3
5,CCc1ccc(CNc2ccc3c(c2)ncn3CC)cc1,-19.7
6,O=[N+]([O-])c1ccc(OCCCCCN2CCOCC2)cc1,-58.6
7,Cc1cccn2c(=O)nc(SCC(=O)NCc3ccco3)nc12,1.37
8,CCOc1cc(CN2CCCC(CO)(Cc3ccc(F)cc3F)C2)ccc1OC (stereo not drawn),-55.9
9,COCCn1nnnc1C(c1ccc(OC)c(OC)c1)N1CCN(c2nc3ccccc3s2)CC1 (stereo not drawn),-56.3
10,Cc1cc(-c2nnc(SCC(=O)Nc3cccc(Cl)c3)n2N)n[nH]1,-71.9
11,CCCN1CCN(C(=O)c2nn(-c3ccc(OC)cc3)c(=O)c3c2c2ccccc2n3C)CC1,-3.71
12,COc1cccc(NC(=O)C2CCCN(c3ncnc4c3nc3n4CCCCC3)C2)c1 (stereo not drawn),-67.4
13,COc1cccc(CCc2nnc(CCC(=O)NCCc3cccc(C)n3)o2)c1,24.7
14,COCCNC(=O)c1cc(-c2ccccc2)nn1CC1CC(c2cccnc2)=NO1 (stereo not drawn),2.9
15,O=C1CC(N2CCSCC2)C(=O)N1c1cccc(Br)c1 (stereo not drawn),-3.54
16,Nc1c(Cl)ncnc1NCCc1ccc(O)cc1,9.93
17,O=C(C1CCN(S(=O)(=O)c2cnc[nH]2)CC1)N1CCN(c2ccc([N+](=O)[O-])cc2)CC1,-1.78
18,O=C(CSc1nnc2scc(-c3ccccc3)n12)Nc1nsc(-c2ccccc2)n1,-40.1
19,O=C(Nc1ccnn1C1CCN(Cc2cc(Cl)ccc2O)CC1)c1cccnc1,-9.31
20,Nc1nc2n(n1)C(c1cccs1)CC(c1ccccc1)N2 (stereo not drawn),-23.5
21,OC(CN1CCN(Cc2ccccc2)CC1)c1ccc(Br)cc1 (stereo not drawn),-67.9

row,Structure (SMILES),"hERG current change (%, negative = inhibition) at 10uM [%]"
1,CCCCCc1nc2c(c(=O)c3ccccc3n2C)c(=O)n1C1CCCCCC1,1.32
2,COc1ccc(CN2CN(C3CCCC3)CSC2=S)cc1,2.66
3,Cc1cccc(-c2noc(-c3ccc(F)cc3)n2)c1,15.1
4,O=C(c1ccc(S(=O)(=O)N2CCCCCC2)cc1)N1CCN(Cc2ccccc2)CC1,-19.5
5,CC(=O)N1CCc2cc(Br)cc(S(=O)(=O)NCc3ccccn3)c21,7.02
6,CC(C)COP(=O)(c1ccc(N(C)C)cc1)C(O)c1ccc(Br)cc1 (stereo not drawn),8.63
7,O=C(CCC(=O)N1CCOc2ccccc21)N1CCOCC1,-5.85
8,CCc1ccc(NC(=O)CSc2nc3ccccc3c(=O)n2CCN2CCOCC2)cc1,-67.6
9,CCn1cc(CN2CCCC(C(=O)Nc3ccc(-c4cscn4)cc3)C2)c(C)n1 (stereo not drawn),-8.71
10,O=C(O)c1ccc2cc(-c3ccccc3)[nH]c2c1,-30.8
11,O=C(O)C(=O)O.O=[N+]([O-])c1cccc(CN2CCN(Cc3ccco3)CC2)c1,-4.34
12,O=c1c2ccccc2nc(Cc2ccccc2)n1-c1ccccc1,-20.9
13,COc1ccccc1NC(=O)N1CCC(c2nc3cc(C)c(C)cc3[nH]2)CC1,-53.3
14,Cc1ccc(S(=O)(=O)NCCC(c2ccccc2)c2ccco2)cc1 (stereo not drawn),0.23
15,CN1CCC(OC(=O)c2ccccc2Cl)CC1.Cl,0.522
16,CC(Oc1cccc(Cl)c1)C(=O)Nc1ccc([N+](=O)[O-])cn1 (stereo not drawn),-62.2
17,Brc1cccc(CNc2nc3ccccc3n2CCN2CCCCC2)c1,-67.8
18,O=C(Cn1c(C(=O)NCCCN2CCOCC2)cc2sccc21)c1ccccc1,-16.5
19,COC(=O)c1ccc2c(=O)n(CCN3CCOCC3)c(SCC(=O)Nc3cccc(OC)c3)nc2c1,-37.9
20,CCOc1ccc(/C=N/NC(=O)c2ccc(Cn3cc([N+](=O)[O-])cn3)o2)cc1,-31.4
21,COc1ccccc1NC(=O)c1ccc(N)cc1,5.63
